About 83,000 compounds went through this panel and 20% of them were active in at least one assay; those are over-represented in the sample as a whole.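 The endpoint reported here, percent growth, reads 100 for growth as untreated, 0 for no net growth and -100 for all cells dead.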 Unmarked numbers belong to inactive results. The source made the active and inactive calls. How the source made its calls: active means growth percent below 10; inactive means the rest.
What follows are compounds tested on OVCAR-8 ovarian (assay: NCI-60 one-dose screen, 48 h (100 = growth as untreated, 0 = no growth, -100 = all killed)). Conditions: 10 µM unless noted.
Work on `O=C(NCCNc1nccc(Nc2ccc(S(=O)(=O)Nc3ccccn3)cc2)n1)c1cccc([N+](=O)[O-])c1` yielded a growth of 104%.
Work on `COc1cc2ncnc(Nc3ccc(S(=O)(=O)Nc4cc(C)on4)cc3)c2cc1OCCCN1CCN(c2ccc(F)cc2)CC1` yielded a growth of 103%.
`CN(C)CC1CCC(CN(C)C)C1=O` (configuration not stated) gave a growth of 105%.
For `N#CC1=C(N)Oc2c(ccc3ccccc23)C1c1ccccc1` (configuration not stated), the growth was 7.27% (active).
In the case of `Cc1ccc(NC(=O)c2sc3nc(C)c(Br)c(C)c3c2N)cc1`, the growth is reported as 39.7%.

What follows are compounds tested on OVCAR-5 ovarian in the same assay as above. Conditions: 10 µM unless noted.
`Cn1c(=O)cc2c3c(c(NCCCO)ccc31)C(=O)c1ccccc1-2` was tested, and the growth was 65.6%.
With `O=C(OC(CO)C(=O)NC12CC3CC(CC(C3)C1)C2)c1ccc(Cl)cc1` (configuration not stated) the growth was 96.3%.
`N#Cc1nc(-c2ccc(F)cc2)oc1S(=O)(=O)N1CCCCC1` gave a growth of 95.9%.
In the case of `COC1/C=C/OC2(C)Oc3c(C)c(O)c4c(O)c(c(/C=N/Nc5ccc([N+](=O)[O-])cc5[N+](=O)[O-])c(O)c4c3C2=O)NC(=O)C(C)=C/C=C/C(C)C(O)C(C)C(O)C(C)C(OC(C)=O)C1C` (configuration not stated), the growth is reported as 48.3%.
Work on `O=C1c2c(c3c4ccccc4[nH]c3c3ccc4ccccc4c23)C(=O)N1CCN1CCOCC1` yielded a growth of 71.7%.
Compound `NC(=O)c1cc(I)ccc1NC(=O)/C=C/c1ccccc1` has a growth of 42.4%.
In the case of `COC(=O)c1c2c(c(C)[n+]([O-])c1C)C(=O)C(NCc1cccc(OC)c1)=CC2=O`, the growth is reported as 67.6%.
`COc1ccc(CNc2c3ccccc3nc3ccccc23)cc1` showed a growth of 46.4%.
Compound `N=C(N)c1ccc(-c2ccc(-c3ccc(Cl)c(Cl)c3)s2)nc1` has a growth of 20.1%.
`Nc1c(C(=O)Nc2ccccc2F)sc2nc3c(cc12)CCCC3` gave a growth of 74.7%.
For `Cc1ccc2c(n1)C(=O)C(Br)=C(C1CCCC1)C2=O`, the growth was 106%.
`N#CC1=C(N)Oc2c(sc3c(Br)cccc23)C1c1ccc(Cl)cc1` (configuration not stated) showed a growth of 26.3%.
Work on `COc1ccc(/C=C(\C#N)n2nnc3cc(F)c(F)cc32)cc1` yielded a growth of 56.3%.
For `COc1cc(NS(=O)(=O)c2ccc(-c3cnc(C4CC4)o3)cc2)ccc1F`, the growth was 36.7%.
Compound `O=C(Nc1cccc2ccccc12)NC1CC1` has a growth of 110%.
In the case of `CN(C)CC(C)(C)C(=O)/C=C/c1ccccc1`, the growth is reported as -12% [25 µM] (active).
Work on `COc1ccc(-c2nn(-c3cccc(Cl)c3)cc2-c2cc(-c3ccc(Br)cc3)nc(N)n2)cc1` yielded a growth of 97.2%.
For `COc1cc2c(c(OC)c1OC)CCC(c1cccc(NC(=O)c3ccc(Br)cc3)c1)O2` (configuration not stated), the growth was 93.3%.
`CCOC(=O)C#Cc1c(C(=O)OCC)nnn1Cc1ccc([N+](=O)[O-])cc1` gave a growth of 97.3%.
`O=C(N/N=C/c1c(Cl)cccc1Cl)c1cccnc1Nc1cccc(C(F)(F)F)c1` was tested, and the growth was 53.4%.
In the case of `C#COc1cccc(Nc2c(C#N)cnc3ncc(NC(=O)CCl)cc23)c1`, the growth is reported as 42.9% [6.25 µM].
`CC(C)(Sc1cc(C(C)(C)C)c(O)c(C(C)(C)C)c1)Sc1cc(C(C)(C)C)c(OC(=O)CCCC(=O)O)c(C(C)(C)C)c1` was tested, and the growth was 100%.
With `COc1c(B(O)O)cccc1-c1cc(C)c2c(ccc3[nH]ncc32)n1` the growth was 72.1%.
In the case of `CCOC(=O)C1=C(N)Oc2c(sc3c(F)cccc23)C1c1ccc(O)cc1` (configuration not stated), the growth is reported as 92.4%.
`OCCn1cc(-c2nc(-c3c[nH]c4ncccc34)cs2)c2cc(F)ccc21` was tested, and the growth was 84.3%.
Work on `O=C(/C=C/c1cccs1)Nc1ncc(Cc2ccccc2F)s1` yielded a growth of 34.5%.
`CCN1C(=O)N(CC)C2C1NN=c1s/c(=C\c3ccccc3F)c(=O)n12` (configuration not stated) gave a growth of 27.5%.
With `CS(=O)(=O)Nc1cncc(-c2ccc3ncnc(Nc4cncc(Cl)c4)c3c2)c1` the growth was 74.3%.
For `C1CN(SSN2CCOCC2)CCO1`, the growth was 35.8% [100 µM].
`CS(=O)(=O)c1ccc(-c2cnn3ccc(-c4cccc(S(=O)(=O)C5CC5)c4)nc23)cc1` was tested, and the growth was 68.7%.
With `CN1C(=O)/C(=C\c2nc([P+](c3ccccc3)(c3ccccc3)c3ccccc3)c(N3CCOCC3)o2)SC1=S` the growth was 96.7%.
`C=C(C)[C@@H]1CCC[C@]2(COS(=O)(=O)c3ccc(C)cc3)CC[C@]3(C)[C@@H](CC[C@@H]4[C@@]5(C)CCCNC(C)(C)[C@@H]5CC[C@]43C)[C@@H]12` showed a growth of 63.3%.
